Results published in PubChem BioAssay AID720519 (National Center for Advancing Translational Sciences (NCATS), 2013).
Results filed as inconclusive are left out. Unmarked numbers belong to inactive results. Calls of active or inactive are those of the source. Calls come from the whole dose curve; as a rule, active = well fitted activation curve with a large enough effect; inconclusive = small, poorly fitted or top-dose-only effect; inactive = flat fitted curve, though single readings scatter.

experiment: qHTS for Inhibitors of Cell Surface uPA Generation: Confirmatory Assay for Cherry-picked Compounds; settings: cell surface uPA activity generation, qHTS confirmation; series mostly up to 115 µM; inhibition: at the top concentration; for inhibition: 0% is about no effect
Procedure, shortened: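 RAW 264.7 cells at 4000/well, incubated overnight, then treated with compounds. After 24 h at 37 C, viability was read by ATPlite luminescence. An increase in signal indicates blocked uPA-dependent LF entry.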
Potency is the fitted concentration of half-maximal effect.

Question: Which “inhibition” value does the source give for `CC(OC(=O)c1cccc(-n2cnnn2)c1)C(=O)Nc1ccc(F)c(F)c1F` (stereo unspecified) here?
Answer: -3.23%

Question: For `OC(COc1ccc(Br)cc1)CN1CCN(c2ccccc2)CC1` (stereo unspecified), which “inhibition” value is on record?
Answer: -0.285%

Question: For `Cc1cccc(C)c1NC(=O)c1c(O)c2ccccc2[nH]c1=O`, which “inhibition” value is on record?
Answer: -3.96%

Question: With `CCN(c1ccc(OC)cc1)S(=O)(=O)c1ccc2c(c1)NC(=O)CS2` as the compound, how does the “inhibition” value read?
Answer: -2.56%

Question: With `O=C(O)CSc1nnc(COc2ccccc2)n1-c1ccccc1` as the compound, how does the “inhibition” value read?
Answer: -1.25%

Question: Which “inhibition” value does the source give for `CC1(C)CC(=O)C=C(c2ccc3ccccc3c2)C1` here?
Answer: -0.951%

Question: Which “inhibition” value does the source give for `Nc1cc(=O)[nH]c(SCC(=O)Nc2cccc([N+](=O)[O-])c2)n1` here?
Answer: -1.96%

Question: For `CN(C)c1cccc(C(=O)N(C)C2CCCN(Cc3ccccc3F)C2)c1` (stereo unspecified), which Potency is on record?
Answer: 20.7 µM (active)

Question: For `COc1ccc(C(=O)NCCCN2CCOCC2)cc1`, which “inhibition” value is on record?
Answer: -1.56%

Question: Which “inhibition” value does the source give for `C/C(=N\NC(=O)c1cccc([N+](=O)[O-])c1)c1cccnc1` here?
Answer: -1.45%

Question: Which “inhibition” value does the source give for `COc1ccc(OC)c(NC(=O)C2CC2c2ccccc2)c1` (stereo unspecified) here?
Answer: -2.61%

Question: For `CCCC1=NN(C(=O)Cc2ccc(OC)cc2)C(O)(C(F)(F)F)C1` (stereo unspecified), which “inhibition” value is on record?
Answer: -1.51%

Question: Which “inhibition” value does the source give for `Cc1ccc(C(CC(=O)N2CCCC2)c2ccccc2)c(O)c1` (stereo unspecified) here?
Answer: -1.01%

Question: With `CC(=O)NC(=S)Nc1ccc([N+](=O)[O-])cc1C` as the compound, how does the “inhibition” value read?
Answer: 4.72%

Question: Which “inhibition” value does the source give for `Cc1ccc(NC(=O)C(C)S)cc1` (stereo unspecified) here?
Answer: -3.16%

Question: Which “inhibition” value does the source give for `NC(=O)C1CCN(C(=O)c2cccc3ccccc23)CC1` here?
Answer: 0.572%

Question: Which “inhibition” value does the source give for `O=C(CSc1nnnn1-c1cccc(F)c1)Nc1nc2ccccc2s1` here?
Answer: 0.878%

Question: Which “inhibition” value does the source give for `C=CCN1C=C2C(=O)C(C)(OC(=O)c3cnc4ccccc4n3)C(=O)C=C2C=C1/C=C/COC` (stereo unspecified) here?
Answer: -0.841%

Question: With `Cc1nc([N+](=O)[O-])cn1CCCCN1C(=O)c2ccccc2C1=O` as the compound, how does the “inhibition” value read?
Answer: -1.31%

Question: For `O=C(NCc1ccccn1)C1CCN(C(=O)c2cc3sccc3n2Cc2ccc(F)cc2)CC1`, which “inhibition” value is on record?
Answer: -2.71%

Question: With `COc1cccc(C(=O)NCc2ccc3[nH]c(C)cc3c2)c1` as the compound, how does the “inhibition” value read?
Answer: -1.27%
